Screening data from PubChem BioAssay.
Compounds with a hit are over-represented: about 1.4% of the library has one in this group of screens.
Mac1 fbg enh: enhancers of CD11b/CD18 adhesion to fibrinogen, primary screen, K562 cells, luminescence. Integrin beta-2 (Homo sapiens) + Integrin alpha-M (Homo sapiens), P05107+P11215. activation, % at 10 µM. actives 0.07% (n = 93,000). ATPlite luminescence;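 active = 10 µM primary screen giving 50% or more activity, confirmed by 40% or more on retest at that dose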
Target sequence (P05107 whole entry, looked up, other chains not shown): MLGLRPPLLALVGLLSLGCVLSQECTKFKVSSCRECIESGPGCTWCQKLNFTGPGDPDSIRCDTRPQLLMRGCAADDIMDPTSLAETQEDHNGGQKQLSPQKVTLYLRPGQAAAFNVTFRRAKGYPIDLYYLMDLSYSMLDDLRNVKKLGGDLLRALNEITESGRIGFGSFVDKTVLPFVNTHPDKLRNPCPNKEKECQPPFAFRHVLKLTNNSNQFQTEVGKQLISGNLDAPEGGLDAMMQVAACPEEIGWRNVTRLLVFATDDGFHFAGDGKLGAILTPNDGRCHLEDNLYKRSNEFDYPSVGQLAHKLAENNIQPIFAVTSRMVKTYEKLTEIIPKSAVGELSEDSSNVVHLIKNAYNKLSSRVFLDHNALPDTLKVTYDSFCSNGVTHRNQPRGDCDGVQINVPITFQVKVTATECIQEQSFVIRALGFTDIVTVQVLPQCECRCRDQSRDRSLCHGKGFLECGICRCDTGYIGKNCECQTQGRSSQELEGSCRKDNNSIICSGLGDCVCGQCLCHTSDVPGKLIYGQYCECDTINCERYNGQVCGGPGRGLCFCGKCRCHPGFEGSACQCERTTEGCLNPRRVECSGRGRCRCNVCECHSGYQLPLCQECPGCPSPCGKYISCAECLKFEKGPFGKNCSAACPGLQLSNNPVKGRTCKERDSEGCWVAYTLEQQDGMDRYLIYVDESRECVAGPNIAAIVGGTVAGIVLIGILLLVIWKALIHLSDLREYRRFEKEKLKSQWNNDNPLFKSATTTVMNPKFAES
S1P2 agonist: S1P2 receptor agonists, primary screen, cell-based | actives 0.46% (n = 97,000) | activation, % at 4.5 µM | S1P2-expressing cell line, agonist reporter read-out; in the data active = activation above about 16%
GALR2 agonist: GALR2 receptor agonists, primary screen, cell-based; actives 0.48% (n = 140,000); GALR2-expressing cells, agonist activation read-out; AID 803, 2007; activation, % (test concentration not listed); in the data active = activation above about 5%, passing the limit was not always enough
Mac1 fbg inh: inhibitors of CD11b/CD18 adhesion to fibrinogen, primary screen, K562 cells, luminescence | Integrin beta-2 (Homo sapiens) + Integrin alpha-M (Homo sapiens), P05107+P11215 | ATPlite luminescence; Mn2+ added to activate the integrin | inhibition, % at 10 µM | actives 0.54% (n = 93,000);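 active = primary inhibition of 50% or more at 10 µM, then 40% or more on retest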
S1P2 blocker: human S1P2 receptor antagonists, primary screen, cell-based; Sphingosine 1-phosphate receptor 2 (Homo sapiens), O95136; actives 0.21% (n = 97,000); inhibition, % at 5 µM; AID 736, 2007; cell-based S1P2 antagonist assay, inhibition at 5 uM; in the data active = inhibition above about 45%;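 note: CRE beta-lactamase reporter cells expressing human S1P2 stimulated with S1P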
GALR2 blocker: GALR2 antagonists in receptor-expressing cells, primary screen. inhibition, % at 4 µM. antagonist mode. actives 0.39% (n = 140,000); in the data active = inhibition above about 27%;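 note: cells stimulated with galanin 1-16 at roughly its EC80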
Numbers stand for hits; 0 = inactive; - = no result given.

SMILES	Mac1 fbg enh	S1P2 agonist	GALR2 agonist	Mac1 fbg inh	S1P2 blocker	GALR2 blocker
COc1ccc(C(=O)Nc2cc(OC)ccc2OC)cc1	0	0	0	0	0	0
CCN(CC)c1ccc2cc(C(=O)Nc3ccccn3)c(=O)oc2c1	-	-	19.2	-	-	0
CCOC(=O)c1sc(C)c2c1NC1(CCCCC1)NC2=O	0	16.6	18.8	0	0	0
O=C(c1ccccc1)c1nc2ccccc2n(CCCn2c(=O)c(C(=O)c3ccccc3)nc3ccccc32)c1=O	132	0	0	0	0	0
Clc1ccc(CSc2nc3ccncc3[nH]2)cc1	0	0	0	88.3	0	0
CCN(CC)c1ccc2cc(C(N)=O)c(=O)oc2c1	-	20.5	0	-	0	0
COc1ccc(N(CC(=O)NCCC2=CCCCC2)S(C)(=O)=O)cc1OC	0	0	0	0	0	0
N#Cc1ccc(C(c2nnnn2C2CCCC2)N2CCC(Cc3ccccc3)CC2)cc1 (stereo not drawn)	0	0	0	0	0	0
C=CCn1c(N)c(C(=O)Nc2cccc(C)c2)c2nc3ccccc3nc21	0	51.8	14.5	0	0	0
O=C(NCCCn1ccnc1)c1cn(-c2ccccc2)nc1-c1ccc(F)cc1	0	0	0	0	0	0
COc1cc(/C=N/Nc2nc(Nc3ccccc3)nc(-n3nc(C)cc3C)n2)cc(OC)c1OC	-	-	8.1	-	-	0
Cc1cc(OCC(=O)Nc2ccncc2)c(C)cc1Br	0	0	0	98	0	0
O=[N+]([O-])c1ccc(O)c(/C=N/n2cnc3ccccc32)c1	0	-	0	103.6	-	0
COc1ccc(-c2cnnn2-c2ccc(NC(=O)c3ccc(S(=O)(=O)N4CCCCC4)cc3)cc2)cc1OC	-	-	0	-	-	0
Cc1ccc(CSc2nc3ccncc3[nH]2)cc1	0	0	0	101.4	0	0
Cc1nn2cc(-c3ccc(-c4ccccc4)cc3)nc2s1	0	0	0	0	0	0
CC(NC(=O)C1CCC1)c1ccc(Br)cc1 (stereo not drawn)	-	-	0	-	-	0
O=C(COc1ccc(Br)cc1)Nc1ccncc1	0	0	0	0	0	0
COC(=O)CCC(=O)NC(=S)Nc1sc(C)c(C)c1C(N)=O	-	-	0	-	-	0
Cn1cc(/C=C(\C#N)C(=O)Nc2ncc(Cc3cccc(Cl)c3)s2)c2ccccc21	0	-	0	0	-	0
CCn1nc([N+](=O)[O-])c(C(C#N)c2nc3cc(C(F)(F)F)ccc3s2)c(Cl)c1=O (stereo not drawn)	0	0	0	94	0	0
C=CCNc1ncnc2c1[nH]c1ccccc12	0	0	0	0	0	0
CCn1nnnc1SCC(=O)NCc1cccs1	0	0	0	0	0	0
c1coc(CNc2nc3nonc3nc2NCc2ccco2)c1	0	0	0	61.8	0	0
O=C(Cc1ccccc1)N1CCCC(c2nc(-c3ccc(S(=O)(=O)N4CCCC4)cc3)no2)C1 (stereo not drawn)	0	0	0	0	0	0
SMILES	Mac1 fbg enh	S1P2 agonist	GALR2 agonist	Mac1 fbg inh	S1P2 blocker	GALR2 blocker
O=C(NCCN1CCOCC1)c1csc2c1CCCC2	-	0	0	-	0	0
CCn1cc(C(=O)Nc2ccc(OC)c(OC)c2)c2cc(OC)c(OC)cc2c1=O	0	22.1	0	0	0	0
O=C(Cc1ccc(Br)cc1)c1ccc(O)cc1O	0	0	0	77.5	0	0
CCS(=O)(=O)NCc1csc(C)n1	0	-	0	0	-	0
CCOC(=O)c1cc2ccc(OC(=O)c3ccco3)cc2oc1=O	0	150.3	209.0	0	0	0
CCNc1nc(CN2CCCCC2)nc2scc(-c3ccccc3)c12	0	-	0	78.3	-	0
COc1ccc(S(=O)(=O)NCc2ccccn2)cc1Cl	0	0	0	0	0	0
O=C(NNC1=C(C(=O)C(F)(F)F)CCC1)c1cccc(Cl)c1	0	0	0	99	0	0
COC(=O)c1ccc(NC(=O)COc2ccc(C3C(C#N)=C(N)Oc4c3ccc3ccccc43)cc2OC)cc1 (stereo not drawn)	-	0	0	-	63	0
CN1CCc2nc3sc(C(=O)C45CC6CC(CC(C6)C4)C5)c(N)c3cc2C1	117.7	0	0	0	0	0
O=C(Nc1ccc2c(c1)OCCO2)C1CCN(C(=O)c2ccccc2)CC1	-	24	0	-	0	0
O=C(/C=C/c1cccs1)N1CCc2ccccc21	-	-	0	-	-	0
O=C(CSc1nncn1-c1ccccc1)NCc1cccs1	0	0	12	0	0	0
CCCCCN(C(=O)COC(=O)c1ccc(Br)o1)c1c(N)n(CCCC)c(=O)[nH]c1=O	0	0	0	0	0	0
O=C1N(c2ccccc2)C(c2ccc(Cl)cc2)N2CCCN12 (stereo not drawn)	0	-	0	0	-	0
O=C(CCc1ccc(S(=O)(=O)N2CCOCC2)cc1)Nc1nc(COc2ccccc2)cs1	0	0	0	87	0	0
Cc1ccc(S(=O)(=O)CCC(=O)NCc2ccc(Cl)cc2)cc1	0	-	0	0	-	0
Cc1ccc(-c2nn(C)c(=O)c3ccccc23)cc1CNC(=O)Cn1nc(-c2ccccc2)c2ccccc2c1=O	132.9	0	0	0	0	0
COCCNC(=O)c1c(N)n(CCC2=CCCCC2)c2nc3ccccc3nc12	0	25.7	18.8	0	0	0
CCN(CC)c1ccc2cc(NC(=O)CCC(=O)O)c(=O)oc2c1	0	-	0	0	-	50.1
CCOC(=O)c1cc(C)n(Cc2cccc(OC)c2OC)c1C	0	0	0	56	0	0
Nc1nnnn1/N=C/C=C/c1ccccc1	0	-	0	0	-	0
CCN(CC)C(=O)c1c(-c2ccccc2)oc2ccc(OC)cc12	-	-	0	-	-	0
CN(C)c1ccc(N=Cc2nc(-c3ccccc3)oc2OC(=O)c2cccc(Br)c2)cc1	-	-	0	-	-	0
COc1cc2c(cc1NC(=O)/C=C/c1cc(OC)c(OC)c(OC)c1)oc1ccccc12	0	-	0	0	-	0
SMILES	Mac1 fbg enh	S1P2 agonist	GALR2 agonist	Mac1 fbg inh	S1P2 blocker	GALR2 blocker
CCN(CC)c1ccc(NC(=O)Nc2ccccc2C(F)(F)F)cc1	0	62	0	0	0	0
CCc1cc(-c2[nH]ncc2-c2ccc3c(c2)OCO3)c(O)cc1O	0	-	0	69.9	-	0
CCN(CC)c1ccc2cc(C(=O)Nc3cccnc3N3CCOCC3)c(=O)oc2c1	0	-	-	0	-	-
CCNC(=S)N/N=C1\CCCCc2ccccc21	-	-	0	-	-	0
Cc1ccccc1-c1cc(C(=O)Nc2sc(C)c(C)c2C(N)=O)c2ccccc2n1	0	17.5	0	0	0	0
Cc1ccc(S(=O)(=O)N2CCCCC2)cc1C(=O)Nc1ncn[nH]1	0	-	-	0	-	-
